Drawing on PubChem BioAssay (Tox21), this text covers Potency and outcome for 33 molecules.

The nature of experiment [1]: qHTS assay to identify small molecule antagonists of the glucocorticoid receptor (GR) signaling pathway - cell viability counter screen (AID 720693; note: nearly all actives have a fitted effect of over 55% in size; note: potency is the fitted concentration of half-maximal effect). (Quantitative high-throughput screening tests each substance at several concentrations.)
Experiment [2] in a line: qHTS assay for identifying genotoxic compounds that show differential cytotoxicity against isogenic chicken DT40 cell lines with known DNA damage response pathways - wild type cell line (AID 743012). Note: nearly all actives have a fitted effect of over 60% in size. Note: potency is the fitted concentration of half-maximal effect. A digest of the protocol:
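First, wild type DT40 cells were plated at 300 per well and equilibrated about 0.5 h at 37 C/5% CO2. Next, compounds in DMSO were added and exposure lasted 40 h. Finally, CellTiter-Glo was added for 30 min at room temperature and luminescence recorded.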

Experiment [3] in a line: qHTS assay for identifying genotoxic compounds that show differential cytotoxicity against isogenic chicken DT40 cell lines with known DNA damage response pathways - Rev3 mutant cell line (AID 743014). Note: nearly all actives have a fitted effect of over 55% in size. Note: potency is the fitted concentration of half-maximal effect.
A short description of experiment [4]: qHTS assay for identifying genotoxic compounds that show differential cytotoxicity against isogenic chicken DT40 cell lines with known DNA damage response pathways - Rad54/Ku70 mutant cell line (AID 743015). Note: nearly all actives have a fitted effect of over 60% in size. Note: potency is the fitted concentration of half-maximal effect.
The nature of experiment [5]: qHTS assay to identify small molecule antagonists of the androgen receptor (AR) signaling pathway - cell viability counter screen (AID 743033; note: nearly all actives have a fitted effect of over 45% in size).
The nature of experiment [6]: qHTS assay to identify small molecule antagonists of the androgen receptor (AR) signaling pathway using the MDA cell line - cell viability counter screen (AID 743041; note: nearly all actives have a fitted effect of over 45% in size). Summed up: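 Viability counter screen run alongside the AR antagonist reporter: cells seeded 5 h before compound, R1881 added, 16 h incubation at 37C without CO2, fluorescent CellTiter-Fluor signal quantified.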

Experiment [7] has as its target Androgen receptor (Homo sapiens) (UniProt P10275). Kind of experiment: qHTS assay to identify small molecule antagonists of the androgen receptor (AR) signaling pathway (AID 743035; active = well fitted inhibition curve with a large enough effect in the signal ratio in the repeat runs, not every such curve was filed as active; the % refers to the signal ratio). A digest of the protocol:
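Beta-lactamase FRET read (2 h RT incubation with LiveBLAzer B/G) following 16 h of compound plus R1881 treatment of AR-UAS-bla HEK293 cells, which had been pre-incubated 4 h at 37C.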

For experiment [8] the target is unchanged. Kind of experiment: qHTS assay to identify small molecule agonists of the androgen receptor (AR) signaling pathway (AID 743036; active = well fitted activation curve with a large enough effect in the signal ratio in the repeat runs, with a control signal flat, not every such curve was filed as active; the % refers to the signal ratio). Summed up:
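Cell-based FRET reporter assay: HEK293 line with a UAS-beta-lactamase construct, compounds added in DMSO, 16 h exposure at 37C, then 2 h substrate step at room temperature and fluorescence intensity read.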

Experiment [9] shares this target. Kind of experiment: qHTS assay to identify small molecule agonists of the androgen receptor (AR) signaling pathway using the MDA cell line (AID 743040; note: nearly all actives have a fitted effect of over 20% in size). Summed up: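 Luminescence from ONE-Glo, read after 30 min at room temperature, reflects MMTV-driven luciferase in MDA-kb2 cells (AR- and GR-responsive). Treatment lasted 16 h at 37C, 0% CO2.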
The target is the same in experiment [10]. Kind of experiment: qHTS assay to identify small molecule antagonists of the androgen receptor (AR) signaling pathway using the MDA cell line (AID 743042; note: nearly all actives have a fitted effect of over 55% in size). A digest of the protocol:
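MDA-kb2 cells (human breast carcinoma, stably carrying an MMTV-luciferase reporter responsive to AR and GR) were plated at 3,000 cells/well and preincubated 5 hr at 37C, then given compound plus R1881 agonist for 16 h. ONE-Glo luminescence was read.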

Structures are written as SMILES. Inconclusive results are not listed. Active and inactive are the calls of the source. Unless noted, calls come from the whole dose curve; as a rule, active = well fitted curve in the direction sought with a large enough effect in the repeat runs; inconclusive = weak or mixed curves; inactive = no such curve, though single readings can be large; an effect the other way counts as inactive or inconclusive.

Chain of Androgen receptor (Homo sapiens) (P10275 whole entry, looked up): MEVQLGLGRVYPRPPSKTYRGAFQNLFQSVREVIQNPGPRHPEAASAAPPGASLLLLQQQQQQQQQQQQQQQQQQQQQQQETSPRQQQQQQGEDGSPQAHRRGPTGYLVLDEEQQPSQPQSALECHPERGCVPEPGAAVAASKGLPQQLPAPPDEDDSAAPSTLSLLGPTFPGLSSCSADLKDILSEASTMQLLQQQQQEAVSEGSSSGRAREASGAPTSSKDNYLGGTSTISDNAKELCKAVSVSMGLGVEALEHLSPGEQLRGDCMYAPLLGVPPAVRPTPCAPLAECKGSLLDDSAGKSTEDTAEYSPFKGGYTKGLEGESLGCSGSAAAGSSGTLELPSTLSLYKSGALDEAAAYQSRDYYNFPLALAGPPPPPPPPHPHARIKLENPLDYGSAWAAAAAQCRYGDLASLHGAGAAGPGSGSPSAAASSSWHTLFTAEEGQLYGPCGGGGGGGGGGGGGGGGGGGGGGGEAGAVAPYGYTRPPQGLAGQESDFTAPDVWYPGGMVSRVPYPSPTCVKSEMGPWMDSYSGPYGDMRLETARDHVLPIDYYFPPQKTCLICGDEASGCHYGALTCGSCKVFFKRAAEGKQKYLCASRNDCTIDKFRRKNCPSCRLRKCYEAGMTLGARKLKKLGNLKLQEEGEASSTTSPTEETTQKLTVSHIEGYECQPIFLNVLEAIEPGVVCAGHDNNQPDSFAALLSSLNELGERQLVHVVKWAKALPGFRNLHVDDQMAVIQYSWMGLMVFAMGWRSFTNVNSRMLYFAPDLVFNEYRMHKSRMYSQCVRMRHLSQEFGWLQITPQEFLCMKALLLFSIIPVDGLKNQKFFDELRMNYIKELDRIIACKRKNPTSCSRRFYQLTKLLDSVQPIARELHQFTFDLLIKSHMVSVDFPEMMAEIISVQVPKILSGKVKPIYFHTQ

With `CC1(C)CC(=O)CC(C)(C)N1`, the Potency entry in [1], in experiment [2], in [3], in [4], in experiment [5] and in experiment [6] was “inactive” throughout.

With `CCCCOc1ccc(N)cc1`, the Potency result in experiment [1], in experiment [2], in experiment [3], in experiment [4], in [5] and in experiment [6] was “inactive” in each case.

As to `CCCCCCCCCCCC(=O)OCC`, the Potency result in [1], in experiment [2], in experiment [3], in experiment [4], in experiment [5] and in experiment [6] was “inactive” throughout.

With `CC(=O)c1cccnc1`, the Potency result in [1], in experiment [2], in experiment [3], in experiment [4], in [5] and in experiment [6] was “inactive” each time.

With `Clc1nc2ccccc2nc1Cl`, the Potency result in experiment [1], in experiment [2], in experiment [3], in experiment [4], in experiment [5] and in [6] was “inactive” throughout.

Consider `COC(=O)C(C)(C)C`, for which the Potency entry in experiment [1], in experiment [2], in experiment [3], in [4], in [5] and in [6] was “inactive” throughout.

For `Cc1ccc(NC=O)c(C)c1`, the Potency result in experiment [1], in [2], in experiment [3], in experiment [4], in [5] and in experiment [6] was “inactive” in each case.

For `O=C(O)c1cccc(C(=O)O)c1C(=O)O`, the Potency entry in [1], in experiment [2], in [3], in [4], in experiment [7] and in experiment [6] was “inactive” throughout. The Potency entry in [10] is “inactive”. For the same molecule, the molecule was called inactive in experiment [8] and in experiment [9].

Regarding `CC(=O)S[C@H](C(=O)N[C@H]1Cc2ccccc2[C@H]2CCC[C@@H](C(=O)O)N2C1=O)C(C)C`, the Potency result in experiment [1], in [2], in experiment [3], in [4], in [5] and in experiment [6] was “inactive” throughout.

Regarding `OCCc1ccncc1`, the Potency result in experiment [1], in [2], in experiment [3], in experiment [4], in experiment [5] and in experiment [6] was “inactive” throughout.

Take `CC1=C(C)C(=O)C(CCCCC#CCCCC#CCO)=C(C)C1=O`: the Potency result in experiment [1], in experiment [5] and in [6] was “inactive” in each case. In addition, the Potency in experiment [2] was 8.41 µM (active); in experiment [3], 10.6 µM (active); in [4], 11.9 µM (active).

Take `CCOC(OCC)OCC`: the Potency result in experiment [1], in [2], in [3], in [4], in experiment [5] and in [6] was “inactive” each time.

Take `CC(=O)c1ccc(Cl)c(Cl)c1Cl`: the Potency entry in [1], in experiment [2], in experiment [3], in experiment [4], in experiment [5] and in experiment [6] was “inactive” each time.

Turning to `O=C(O)c1c2ccccc2cc2ccccc12`, the Potency result in experiment [1], in experiment [2], in experiment [3], in [4], in [5] and in experiment [6] was “inactive” in each case.

Turning to `CCCCCCCCCCCCSC#N`, the Potency entry in experiment [1], in experiment [2], in [3], in experiment [4], in experiment [5] and in experiment [6] was “inactive” throughout.

For the molecule `C=C[Si](OCC)(OCC)OCC`, the Potency result in experiment [1], in [2], in experiment [3], in experiment [4], in experiment [5] and in experiment [6] was “inactive” in each case.

Regarding `C=CC(=O)OCCCCCCCCCC`, the Potency entry in experiment [1], in [2], in experiment [3], in [4], in experiment [5] and in experiment [6] was “inactive” in each case.

For `CC(C(=O)O)c1ccc(/C=C2\CCCCC2=O)cc1` (stereo not drawn), the Potency result in experiment [1], in [2], in experiment [3], in experiment [4], in experiment [5] and in experiment [6] was “inactive” throughout.

`C=CCCC`: the Potency entry in experiment [1], in experiment [2], in [3], in experiment [4], in [5] and in [6] was “inactive” throughout.

On to `CCCN(C1CCN(C(=O)C2CCNCC2)CC1)[C@@H]1CCc2ccc(OC)cc2C1`, for which the Potency entry in experiment [1] and in experiment [10] was “inactive” each time. Moreover, the Potency in experiment [2] was 15.4 µM (active); in [3], 15.4 µM (active); in experiment [4], 19.3 µM (active). For the same molecule, the result in [8] and in experiment [9] was inactive.

Take `N#CCCCC(C#N)CCC#N` (stereo not drawn): the Potency entry in experiment [1], in experiment [2], in [3], in [4], in [5] and in experiment [6] was “inactive” in each case.

As to `CC(O)CN` (stereo not drawn), the Potency entry in [1], in [2], in experiment [3], in [4], in experiment [5] and in experiment [6] was “inactive” throughout.

As to `OCC(O)c1ccccc1` (stereo not drawn), the Potency entry in experiment [1], in experiment [2], in [3], in experiment [4], in [5] and in experiment [6] was “inactive” in each case.

Regarding `Nc1ccccc1Nc1ccccc1`, the Potency in [1] is 55.1 µM (active); in experiment [2] it was 19.4 µM (active); in [3], 8.66 µM (active); in experiment [4] it was 15.4 µM (active). For the same molecule, the Potency entry in experiment [5] and in experiment [6] was “inactive” throughout.

On to `O=S(=O)(O)c1cc(Cl)c(Cl)cc1Cl`, for which the Potency entry in experiment [1], in experiment [2], in [4], in experiment [5], in experiment [6] and in experiment [10] was “inactive” in each case. Also, the molecule was classed as inactive in [8] and in experiment [9].

With `O=C(O)c1cc(C(=O)O)cc([N+](=O)[O-])c1`, the Potency result in experiment [1], in experiment [2], in experiment [3], in [4] and in experiment [6] was “inactive” each time.

For the molecule `CC/C=C/CCO`, the Potency entry in experiment [1], in experiment [2], in experiment [4], in experiment [5] and in experiment [6] was “inactive” in each case.

As to `COc1ccc(C(=O)c2ccc(C)cc2)c(O)c1`, the Potency result in experiment [1], in [2], in experiment [3], in [5] and in [6] was “inactive” throughout.

Consider `CCCC(=O)OCc1ccccc1`, for which the Potency result in [1], in experiment [2], in [3], in experiment [4] and in experiment [6] was “inactive” each time.

Turning to `CCn1nc(Cc2ccccc2)cc1C1CCN(C[C@H]2C[C@H](N(C)[C@@H](C(=O)O)C(C)C)C[C@@H]2c2cccc(F)c2)CC1`, the Potency entry in [1] and in [6] was “inactive” each time. Also, the figures for the Potency in experiment [2], in experiment [3] and in [4] were 61.1 µM (active), 61.1 µM (active) and 24.3 µM (active), respectively.

Take `CC(C)CC(C)(C)C`: the Potency result in [1], in [2], in experiment [3], in experiment [4] and in experiment [6] was “inactive” in each case.

With `O=C(O)c1cccnc1Nc1cccc(C(F)(F)F)c1`, the Potency result in experiment [1], in experiment [2], in experiment [3], in experiment [4] and in experiment [6] was “inactive” throughout.

For the molecule `CC(C(=O)O)c1ccc2c(c1)Cc1cccnc1O2` (stereo not drawn), the Potency result in [1], in experiment [2], in experiment [3], in experiment [4], in experiment [6] and in [10] was “inactive” in each case. Also, the molecule was called inactive in experiment [9].
